Data from PubChem BioAssay AID1851 (National Center for Advancing Translational Sciences (NCATS), 2009).
About 5,700 (36%) of roughly 16,000 compounds were called active. Roughly 24% stayed inconclusive and do not appear here. Calls follow the shape of the dose curve; as a rule, active = well fitted curve in the direction sought with a large enough effect; inconclusive = small, poorly fitted or top-dose-only effect, or effect the other way; inactive = no such curve, though single readings can be large or run the other way. The list shows a part of the results.
% is scaled to controls: 0 for no effect and ±100 for the full control effect.

The compounds below were run against Cytochrome P450 1A2 (Homo sapiens) (UniProt P05177) (assay: Cytochrome panel assay with activity outcomes). Conditions: recombinant CYP, pro-luciferin dealkylation, luminescence, p450-cyp1a2; series mostly up to 57.1 µM.
Chain of Cytochrome P450 1A2 (Homo sapiens) (P05177 whole entry, looked up): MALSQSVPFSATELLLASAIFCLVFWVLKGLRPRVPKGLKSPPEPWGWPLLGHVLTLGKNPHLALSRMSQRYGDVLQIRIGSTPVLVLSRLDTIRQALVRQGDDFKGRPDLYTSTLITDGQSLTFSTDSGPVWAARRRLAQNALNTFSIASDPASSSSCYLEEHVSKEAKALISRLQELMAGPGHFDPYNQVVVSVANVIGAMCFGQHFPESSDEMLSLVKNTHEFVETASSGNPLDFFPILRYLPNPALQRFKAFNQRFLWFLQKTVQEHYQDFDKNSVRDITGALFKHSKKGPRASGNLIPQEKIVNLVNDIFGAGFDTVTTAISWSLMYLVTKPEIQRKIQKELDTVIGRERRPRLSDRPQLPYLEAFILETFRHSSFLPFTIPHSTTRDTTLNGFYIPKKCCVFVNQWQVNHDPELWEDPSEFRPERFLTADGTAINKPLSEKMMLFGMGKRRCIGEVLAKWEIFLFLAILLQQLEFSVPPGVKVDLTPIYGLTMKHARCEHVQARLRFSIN
`CC(C)(C)c1ccc(C(=O)NC(Cc2ccccc2)C(=O)O)cc1` (stereo not drawn) was tested, and the AC50 was “inactive”.
`NC(N)=Nc1nc2ccc([N+](=O)[O-])cc2[nH]1` was tested, and the AC50 was 3.16 µM (active).
`COc1ccc(Cc2nnc(NC(=O)c3ccc(Cl)c([N+](=O)[O-])c3)s2)cc1` was tested, and the AC50 was “inactive”.
In the case of `O=C(NCCc1cccs1)C1CC(c2c(Cl)cccc2Cl)=NO1` (stereo not drawn), the AC50 was 0.501 µM (active).
In the case of `OCCN(CO)CO`, the activity, negative = inhibition was -9.46% [at 11.4 µM] (inactive).
In the case of `CCCN(CCC)S(=O)(=O)c1ccc(C(=O)O)cc1`, the AC50 was “inactive”.
`O=C(CCCCCn1c(=S)[nH]c2cc3c(cc2c1=O)OCO3)N1CCN(C2CCCCC2)CC1` was tested, and the AC50 was “inactive”.
`C[C@]12CC[C@H]3c4ccc(OC[C@H]5CO5)cc4CC[C@H]3[C@H]1CC[C@@H]2O` was tested, and the activity, negative = inhibition was -8.48% [at 11.4 µM] (inactive).
With `O=C(O)c1cc(N=Nc2ccc([N+](=O)[O-])cc2)ccc1O` the activity, negative = inhibition was -15.2% [at 2.29 µM] (inactive).
For `COCCNC(=O)c1ccc2c(c1)ncn2-c1ccc(F)c(F)c1`, the AC50 was 15.8 µM (active).
In the case of `O=C(Cc1ccccc1[N+](=O)[O-])NCc1ccccc1Cl`, the AC50 was “inactive”.
With `O=C(NC(=S)Nc1ccc(C(=O)N2CCOCC2)cc1)c1ccc([N+](=O)[O-])cc1` the AC50 was “inactive”.
`CCN(CC)CCC(=O)Nc1ccc2c(c1)N(C(=O)CN(CC)CC)c1ccccc1CC2` was tested, and the AC50 was “inactive”.
In the case of `Cc1cccc(N=C2NN=C(c3ccc4c(c3)OCCO4)CS2)c1`, the AC50 was 14.1 µM (active).
For `Cc1cc(CN2CCCCC2)c(O)c(CN2CCCCC2)c1`, the activity, negative = inhibition was -18.8% [at 2.29 µM] (inactive).
For `Cc1nc(-c2cccnc2)sc1C(=O)Nc1ccc(F)cc1F`, the AC50 was 4.47 µM (active).
With `CCOC(=O)c1[nH]c2ccc(OC)cc2c1NC(=O)c1ccc2c(c1)OCO2` the AC50 was 2.24 µM (active).
For `CC(C)CNC(=S)N1CCN(C)CC1`, the AC50 was “inactive”.
`O=C(O)CCCSc1nc2ccccc2s1` was tested, and the activity, negative = inhibition was -16.9% [at 11.4 µM] (inactive).
`Cc1cc(NC(=O)CSc2nc3ccccc3c(=O)n2CCCC(=O)NCc2ccco2)n[nH]1` was tested, and the AC50 was “inactive”.
In the case of `COCC(=O)N1CCC2(CC1)CN(C(=O)Nc1cccc(F)c1)C2`, the AC50 was “inactive”.
With `COc1cc(C(=O)Nc2cc(C(F)(F)F)ccc2Cl)cc(OC)c1OC` the AC50 was 5.01 µM (active).
`C#C[C@]1(O)CC[C@H]2[C@H]3CCC4=Cc5oncc5C[C@]4(C)[C@@H]3CC[C@]21C` was tested, and the AC50 was 12.6 µM (active).
For `CC1(C)Cc2ccccc2C(NNC(=O)c2ccncc2)=N1`, the AC50 was 10 µM (active).
In the case of `COc1cccc(C2=NOC(C(=O)Nc3cccnc3)C2)c1` (stereo not drawn), the AC50 was 10 µM (active).
In the case of `CCOc1ccc(NC(=O)C(=O)NCC2CCCN2CC)cc1` (stereo not drawn), the AC50 was “inactive”.
With `COc1ccc(C(C(=O)NC2CCCC2)N(Cc2ccc(F)cc2)C(=O)c2ccn[nH]2)cc1OC` (stereo not drawn) the AC50 was “inactive”.
For `CCOc1cc2[nH]c(=O)n(CCCC(=O)NCc3ccc(OC)cc3)c(=O)c2cc1OCC`, the AC50 was “inactive”.
In the case of `O=C1/C(=C/c2cccnc2)SC(=S)N1Cc1ccco1`, the AC50 was 0.501 µM (active).
`CCOC(=O)c1c(C)oc2c1cc(O)c1ccccc12` was tested, and the AC50 was 0.0631 µM (active).
`COc1ccc(C(=O)Nc2nc3c(s2)Cc2cc(OC)ccc2-3)cc1` was tested, and the AC50 was 4.47 µM (active).
In the case of `CN(C)Cc1ccccc1-c1nccc(NCc2cccs2)n1`, the AC50 was 0.794 µM (active).
For `COc1ccc(CSc2nnnn2C)cc1[N+](=O)[O-]`, the AC50 was 14.1 µM (active).
In the case of `Cc1nc(Sc2ccccc2)c(C#N)cc1-c1ccccc1`, the AC50 was 1.26 µM (active).
`COC(=O)COc1ccc(/C=C2/SC(=O)N(CC(=O)N3CCCC3)C2=O)cc1Br` was tested, and the AC50 was “inactive”.
In the case of `O=C(OCc1nnc(-c2ccccc2)o1)c1ccc2c(c1)OCCO2`, the AC50 was 2.51 µM (active).
For `COc1cccc2c1C(=O)c1c(O)c3c(c(O)c1C2=O)C[C@](O)(C(=O)CO)C[C@H]3O[C@@H]1C[C@H](N)[C@H](O)[C@H](C)O1`, the AC50 was “inactive”.
In the case of `CC(C)NC(=O)N1CCCC2(CCN(C(=O)c3ccco3)CC2)C1`, the AC50 was “inactive”.
`C[N+]1(CCC[N+]2(C)C[C@H]3[C@H](C2)[C@H]2C=C[C@@H]3CC2)CCOCC1` (stereo partly drawn) was tested, and the activity, negative = inhibition was -11% [at 11.4 µM] (inactive).
With `NCCCCCC(=O)O` the AC50 was “inactive”.
In the case of `CCOC(=O)C1=C(C)C(c2ccccc2OC)NC(=S)N1` (stereo not drawn), the AC50 was “inactive”.
With `CC(=O)NCCc1c(Cc2ccccc2)[nH]c2ccccc12` the AC50 was 12.6 µM (active).
In the case of `COCC(=O)N1CCC[C@@]2(CCN(C(=O)Nc3ccc(OC)cc3)C2)C1`, the AC50 was “inactive”.
With `COc1ccc(NC(=O)c2cc(C(C)C)on2)cc1OC` the AC50 was 15.8 µM (active).
In the case of `COC(=O)c1ccc(Oc2coc3cc(OCc4cnn(-c5ccccc5)c4)ccc3c2=O)cc1`, the AC50 was “inactive”.
With `Cc1cc(O)c(C(C)C)cc1N=Cc1ccccc1O` the AC50 was 1.58 µM (active).
`CC(C)(C)c1cc2cccnc2n1Cc1ccccc1` was tested, and the AC50 was 14.1 µM (active).
For `COC(=O)C(CCSC)NC(=O)c1cccc([N+](=O)[O-])c1` (stereo not drawn), the AC50 was “inactive”.
In the case of `CCc1nnc(NC(=O)CCC(=O)N2CCN(c3ccccn3)CC2)s1`, the AC50 was “inactive”.
With `C[Si](C)(c1ccc(C(=O)O)cc1)c1ccc(C(=O)O)cc1` the activity, negative = inhibition was -13% [at 11.4 µM] (inactive).
With `COc1ccccc1CNc1ccnc(-c2ccccc2Cl)n1` the AC50 was 5.01 µM (active).
With `CC(=O)OC[C@@H]1O[C@@H](O/N=C2/C[C@@H](O)[C@@H](O)[C@@H]3[C@@H]4C(=O)N(C[C@@H]5CCCO5)C(=O)[C@H]4CC[C@@H]23)[C@H](OC(C)=O)[C@H](OC(C)=O)[C@@H]1OC(C)=O` the activity, negative = inhibition was 5.86% [at 11.4 µM] (inactive).
`CN1CCN(c2ncc3nc(-c4cccs4)c(=O)n(-c4ccccc4)c3n2)CC1` was tested, and the AC50 was 3.16 µM (active).
For `COc1ccc(-c2nsc3c(N4CCCCC4)ncnc23)cc1`, the AC50 was 2.82 µM (active).
With `CCN(CC)C(=O)CSc1nc2ccc(NC(=O)CSc3nnc(COc4ccccc4C)n3C)cc2s1` the AC50 was “inactive”.
In the case of `Cc1ccc(OCC(=O)Nn2cnc3ccccc32)cc1`, the AC50 was 6.31 µM (active).
In the case of `CCCCOC(=O)C1=C(C)Nc2ncnn2C1c1cc(OC)ccc1OC` (stereo not drawn), the AC50 was “inactive”.
`CC(=O)NC(C)C(c1cccs1)N1CCN(c2ccccc2)CC1` (stereo not drawn) was tested, and the AC50 was “inactive”.
With `CC[C@H](NC(C)C)[C@H](O)c1ccc(O)c(O)c1` the AC50 was 12.6 µM (active).
For `COc1ccc(N2C(=O)CC(S/C(N)=N/N=C(\C)c3cccs3)C2=O)cc1` (stereo not drawn), the AC50 was 2.51 µM (active).
With `COc1ccc(CNc2cc(-c3ccoc3)ncn2)c(OC)c1` the AC50 was 15.8 µM (active).
With `O=C1c2cccc3c(Nc4ccccc4Cl)c([N+](=O)[O-])cc(c23)C(=O)N1CCO` the AC50 was 1.78 µM (active).
In the case of `Clc1cccc(Nc2nnc(-c3ccccc3)c3ccccc23)c1`, the AC50 was 1.26 µM (active).
